Values joined by “and” are separate entries in the source; they are usually repeats but may differ in a detail not shown here. Equal values may be shown once. Active and inactive are the calls of the source.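 The calls were made as follows, unless noted: active = thallium flux through the channel raised or lowered by more than 3 SD from vehicle-only wells, actives on both sides; inactive = the rest.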

Experiment [1] can be described thus: P. berghei load reduction in hepatocytes – cell-based, HepG2, luciferase luminescence, HepG2 viability, primary screen (AID 624349; in the data active = parasite load remaining mostly below about 12%, no sharp cut-off; inactive = mostly above about 10%;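 also: 100% = mean of DMSO negative control wells on the same plate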). As to conditions: P. berghei liver stage in HepG2, luciferase luminescence, concentration not given here; parasite load remaining: stronger effect = lower value; viability: measured here: HepG2 viability without parasites.
Experiment [2] is described as follows: signal quenchers or enhancers, Cy5 substrate/SSB – biochemical, NIH Clinical Collection, E. coli SSB, artefact control for HCV NS3 helicase inhibitor project (AID 743268; call rule not given here). The conditions noted are these: Cy5-oligo bound E. coli SSB, fluorescence interference.
Experiment [3] concerns Hepatitis C virus NS3 helicase. The experiment in a line: blockers of NS3h binding to DNA – biochemical, fluorescence polarization, NIH Clinical Collection, primary screen (AID 743270; call rule not given here). As to conditions: NS3 helicase binding to Cy5-dT15 DNA, stronger effect = higher value, concentration not given here.
Experiment [4] addresses Single-stranded DNA-binding protein (Escherichia coli (strain K12)) (UniProt P0AGE0). Nature of the experiment: SSB-ssDNA binding inhibitors – biochemical, fluorescence polarization, NIH Clinical Collection, counter-screen for HCV NS3 helicase inhibitor project (AID 743271; in the data active = inhibition above about 28%). The conditions noted are these: E. coli SSB-DNA binding, stronger effect = higher value, concentration not given here. For orientation: In fluorescence polarisation assays a small probe gives low polarisation when free and higher when bound to something large.

Experiment [5] in a line: compounds distorting NS3 helicase fluorescence signal – biochemical, NIH Clinical Collection, artefact control for HCV NS3 helicase inhibitor project (AID 743272; call rule not given here;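 also: HCV NS3 helicase with a Cy5 labelled single stranded DNA probe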). The conditions noted are these: fluorescence interference counterscreen, HCV NS3 helicase assay; stronger effect = lower value.
Experiment [6] can be described thus: viability loss with induced miR-34 in A549 – imaging, A549 dox-inducible miR-34, nuclei and caspase counts, primary screen (AID 1347080;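 active = compounds whose cell count with miR-34 switched on is under 0.7 times the count with it off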). As to conditions: A549 miR-34 inducible, Hoechst nuclei count, 48 h.
Experiment [7] is described as follows: MELAS cybrid and Rieske KO viability enhancers – cell-based, MELAS cybrids, Rieske KO mouse fibroblasts, CellTiter-Glo, primary screen (AID 1508586;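 active = mean z-score across replicates of 1.96 or higher in either the MELAS or the Rieske mutant cell line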;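 also: z relative to plate mean and SD of compound and empty wells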). As to conditions: low glucose. On the technique in general: ATP-based viability assays read luminescence as a measure of living cells.
A short description of experiment [8]: galactose survival enhancers in mitochondrial complex I cybrids – cell-based, galactose medium, ATP luminescence, primary screen (AID 1645843;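 active = z-score of at least 1.8 in each of two replicates, scored against plate mean and spread of sample wells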;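 also: positive z means more ATP and so rescue of galactose-driven cybrid death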). As to conditions: complex I mutant cybrid cells, 72 h, stronger effect = higher value.
In experiment [9] the test system is F380Y. The experiment in a line: BK channel mutant inhibitors and activators – cell-based, U2OS BacMam, thallium flux, beta subunits, selectivity assay, profiling panel (AID 1259406).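 Also: initial slope of Thallos dye fluorescence rise after thallium is added; log ratio against the mean of 0.3% DMSO vehicle wells on the same plate.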 The conditions noted are these: U2OS BacMam BK variants, at 30 µM.
Experiment [10] concerns F380Y/beta1. Described as above. The conditions noted are these: U2OS BacMam BK variants, at 30 µM.
For experiment [11], the system named is F380Y/beta2Delta. The experiment is described as above. The conditions noted are these: U2OS BacMam BK variants, at 30 µM.
The test system of experiment [12] is F380Y/beta4. The experiment is described as above. As to conditions: U2OS BacMam BK variants, at 30 µM.
Experiment [13] deals with Calcium-activated potassium channel subunit alpha-1 (Homo sapiens) + Leucine-rich repeat-containing protein 26 (Homo sapiens) (UniProt Q12791+Q2I0M4). The description is as above. As to conditions: U2OS BacMam BK variants, F380Y/Slo1WT/gamma1, at 30 µM.
Chain of Calcium-activated potassium channel subunit alpha-1 (Homo sapiens) + Leucine-rich repeat-containing protein 26 (Homo sapiens) (Q2I0M4 whole entry, looked up, one chain of several): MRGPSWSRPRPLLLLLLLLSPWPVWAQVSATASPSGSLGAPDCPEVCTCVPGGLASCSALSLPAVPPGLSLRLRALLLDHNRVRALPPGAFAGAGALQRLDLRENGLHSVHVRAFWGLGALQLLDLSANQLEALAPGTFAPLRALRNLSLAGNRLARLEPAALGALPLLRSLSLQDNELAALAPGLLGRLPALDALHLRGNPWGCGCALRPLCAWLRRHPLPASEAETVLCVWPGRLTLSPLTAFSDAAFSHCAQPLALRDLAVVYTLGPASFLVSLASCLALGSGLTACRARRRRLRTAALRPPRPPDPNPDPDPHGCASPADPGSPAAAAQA
Experiment [14] relates to R275C. Described as above. The conditions noted are these: U2OS BacMam BK variants, at 30 µM.
For experiment [15], the system named is R275C/beta1. The experiment is described as above. The conditions noted are these: U2OS BacMam BK variants, at 30 µM.
In experiment [16] the test system is R275C/beta2Delta. Described as above. The conditions noted are these: U2OS BacMam BK variants, at 30 µM.
Experiment [17] concerns R275C/beta4. Described as above. The conditions noted are these: U2OS BacMam BK variants, at 30 µM.
The test system of experiment [18] is R275C/Slo1WT/beta2. The description is as above. As to conditions: U2OS BacMam BK variants, at 30 µM.
Experiment [19] has as its system Neuropilin-2 / VEGF-C interaction (human). The experiment in a line: small molecules blocking Neuropilin-2/VEGF-C interaction – biochemical, microplate binding format, z-score (AID 743281; call rule not given here). The conditions noted are these: microplate NRP2/VEGF-C binding assay; stronger effect = lower value.
A short description of experiment [20]: modulation of C. elegans fzo-1 (AID 1259413; call rule not given here;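 also: fzo-1 mutant C. elegans worms in liquid wells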). The conditions noted are these: C. elegans fzo-1 modulator screen, mean read-out; stronger effect = higher value.
[21] abbreviates: stronger effect = lower value, cell number ratio, induced over uninduced.
The mark [22] stands for this setting: measured here: relative caspase fold change +Dox/-Dox.
The mark [23] stands for this setting: measured here: total cells with miR-34 induction, stronger effect = lower value.
[24] abbreviates: measured here: total cells without miR-34 induction.
[25] abbreviates: MELAS cybrid survival, CellTiter-Glo 48 h, stronger effect = higher value.
Setting [26] is: Rieske KO mouse fibroblast survival, CellTiter-Glo 72 h.

As to `C[C@]12CC3CC(N)(C1)C[C@@](C)(C3)C2`, the parasite load remaining in experiment [1] is 113% (inactive) and 58.5% (inactive). Besides, the viability (in general, a read-out of living cells in per cent, often relative to untreated cells) in experiment [1] is 85.8% and 102%. In addition, the fluorescence ratio in experiment [2] was 1.06 (inactive); in experiment [5] it was 0.95 (inactive). In addition, the values for the inhibition in experiment [3] and in experiment [4] were 0.4% (inactive) and -0.87% (inactive), respectively. The fold change was 0.918 (inactive) and 0.871 (inactive) in experiment [6] (setting [21]); 1.34 and 1.17 in [6] (setting [22]). Moreover, the cell count was 9680 and 10100 in [6] (setting [23]); 10500 and 11600 in experiment [6] (setting [24]). The z-score in experiment [7] (setting [25]) was -0.593 (inactive); in [7] (setting [26]), -0.282; in experiment [8], -0.375 (inactive) and -0.275 (inactive). Also, the log fold change Tl+ flux in experiment [9] was -0.00548 (inactive); in experiment [10], -0.0368 (inactive); in experiment [11], 0.033 (inactive); in [12], 0.0342 (inactive); in experiment [13], -0.0162 (inactive); in [14], 0.0086 (inactive). Further, the log fold change Tl+ flux in experiment [15] is -0.0112 (inactive); in experiment [16], -0.0288 (inactive); in [17], -0.00234 (inactive); in [18] it was -0.0124 (inactive).

Consider `O=C(OC1C[C@@H]2CC3C[C@H](C1)N2CC3=O)c1c[nH]c2ccccc12` (some centres undefined), for which the parasite load remaining in experiment [1] was 52.7% (inactive). For the same molecule, the viability in experiment [1] was determined as 72.3%. Also, the fluorescence ratio in experiment [2] is 1.02 (inactive); in experiment [5] it was 1 (inactive). Also, the inhibition – broadly, the relative decrease from the control value, in per cent – in experiment [3] was -2.84% (inactive); in experiment [4], -2.76% (inactive). Further, the z-score in experiment [19] is -0.0143 (inactive); in experiment [7] (setting [25]) it was 0.403 (inactive); in experiment [7] (setting [26]), -0.707. Besides, the mean signal in experiment [20] was 222 (inactive). Also, the log fold change Tl+ flux in experiment [9] is 0.0495 (inactive); in experiment [10], 0.0612 (inactive); in experiment [11], 0.0379 (inactive); in [12], 0.00589 (inactive); in [13], -0.004 (inactive); in experiment [14], -0.0531 (inactive). Further, the log fold change Tl+ flux in [15] was 0.0632 (inactive); in [16], 0.00308 (inactive); in experiment [17], 0.022 (inactive); in experiment [18] it was 0.011 (inactive).

`CO[C@H]1/C=C/O[C@@]2(C)Oc3c(C)c(O)c4c(O)c(c5c(c4c3C2=O)NC2(CCN(CC(C)C)CC2)N=5)=NC(=O)/C(C)=C\C=C\[C@H](C)[C@H](O)[C@@H](C)[C@@H](O)[C@@H](C)[C@H](OC(C)=O)[C@@H]1C`: the parasite load remaining in [1] is 23.3% (inactive). The viability in experiment [1] worked out at 92.9%. Besides, the fold change in [6] (setting [21]) was 1.03 (inactive); in experiment [6] (setting [22]), 1.58. Moreover, the cell count stood at 8520 in [6] (setting [23]) and 8270 in experiment [6] (setting [24]). Moreover, the z-score in experiment [7] (setting [25]) is 1.35 (inactive); in experiment [7] (setting [26]), 1.35; in experiment [8] it was -1.49 (inactive). Further, the log fold change Tl+ flux in [9] is 0.0411 (inactive); in experiment [10], -0.0629 (inactive); in experiment [11], -0.104 (active); in [12], -0.0899 (inactive); in experiment [13] it was -0.055 (inactive); in experiment [14], -0.198 (active). Moreover, the log fold change Tl+ flux in [15] is 0.128 (active); in [16] it was -0.107 (active); in [17], 0.00982 (inactive); in experiment [18], -0.0228 (inactive).

Take `O=C(O)Cc1ccc([N+](=O)[O-])cc1`: the values for the fold change in experiment [6] (setting [21]) and in [6] (setting [22]) were 0.849 (inactive) and 0.69, respectively. Moreover, the values for the cell count in [6] (setting [23]) and in [6] (setting [24]) were 8560 and 10100, respectively. The z-score in experiment [7] (setting [25]) was -0.276 (inactive); in [7] (setting [26]), -0.17; in experiment [8] it was 0.95 (inactive). Besides, the log fold change Tl+ flux in [9] was -0.0269 (inactive); in experiment [10], -0.0396 (inactive); in [11], -0.012 (inactive); in experiment [12], -0.00207 (inactive); in experiment [13] it was -0.0215 (inactive); in [14] it was -0.0145 (inactive). Besides, the log fold change Tl+ flux in experiment [15] is -0.00497 (inactive); in [16], 0.00238 (inactive); in [17] it was -0.00439 (inactive); in experiment [18] it was 0.0202 (inactive).
